The values that follow come from PubChem BioAssay (NCATS).

The structures appear in SMILES notation. “And” between values parts separate entries of the source, which are not always exact repeats. Equal values may be shown once. Results filed as inconclusive are left out. A number with no mark means an inactive call. The source made the active and inactive calls. The call rests on the fitted dose curve; in most records, active means well fitted curve in the direction sought with a large enough effect; inconclusive means small, poorly fitted or top-dose-only effect, or another doubt; inactive means no such curve, though single readings can be large; an effect the other way counts as inactive or inconclusive.

Assay [1] can be described thus: Viability qHTS for spleen associated tyrosine kinase inhibitor (SYKi) naive MV4-11 cells (AID 1963823). Further: nearly all actives have a fitted effect of over 40% in size. The method, boiled down:
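SYK inhibitor-naive MV4-11 cells, 500 per well, exposed to compounds for 72 hr at 37 C, 5% CO2. Viability read as CellTiter-Glo luminescence after 10 min at room temperature.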
Background: Quantitative high-throughput screening tests each substance at several concentrations.

The nature of assay [2]: Viability qHTS for spleen associated tyrosine kinase inhibitor (SYKi) drug resistant MV4-11 cells (AID 1963824). Further: nearly all actives have a fitted effect of over 35% in size. The method, boiled down:
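SYK-inhibitor-resistant MV4-11 AML cells were seeded at 500 per well onto compound and cultured 72 hours (37 °C, 5% CO2). CellTiter-Glo was then added, and after 10 min at room temperature, luminescence gave viability.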

A short description of assay [3]: Quantitative highthroughput screen to assess conditional lethalithy of NOMO1 cells grown in Human Plasma-Like Medium with dialyzed fetal bovine serum (HPLM+ds) (AID 1963878). Further: nearly all actives have a fitted effect of over 35% in size. The method, boiled down:
(§1)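 Each medium arm—HPLM with 10% dialyzed FBS, or RPMI1640 with 5 mM glucose and 10% untreated or dialyzed FBS—was screened against an 11-point, 3-fold compound titration for 48 h at 37 °C, with CellTiter-Glo luminescence as endpoint.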

Assay [4] in a line: Quantitative highthroughput screen to assess conditional lethalithy of SEM cells grown in RPMI1640 with unreated serum (RPMI+s) (AID 1963883). Further: nearly all actives have a fitted effect of over 35% in size.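 On Viability: 100% = DMSO wells and 0% = empty wells without cells.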 In short, it runs like this: as §1
The nature of assay [5]: Quantitative highthroughput screen to assess conditional lethalithy of SEM cells grown in RPMI1640 with dialyzed fetal bovine serum (RPMI+ds) (AID 1963884). Further: nearly all actives have a fitted effect of over 35% in size.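 On Viability: series mostly up to about 46 µM; 100% = DMSO control wells and 0% = empty wells without cells.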 In short, it runs like this: as §1
Assay [6] can be described thus: Cellular viability qHTS for adrenocortical cancer (ACC) cell line SW-13 (AID 1963989). Further: nearly all actives have a fitted effect of over 65% in size.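 On activity (max response): cells grown in serum-free medium with ITS supplement; on the % scale 0 is the no-effect control and ±100 the full control effect.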 Conditions: SW-13 ACC cells viability, CellTiter-Glo, 48 h; activity (max response): stronger effect = lower value. The method, boiled down:
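Luminescent ATP read-out (CellTiter-Glo, 20 min at room temperature) measured metabolically competent SW-13 cells after 48 h compound treatment. Final concentrations spanned up to 46 uM; bortezomib served as positive control.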

A short description of assay [7]: Cellular viability qHTS for adrenocortical cancer (ACC) cell line NCI-H295R (AID 1963990). Further: nearly all actives have a fitted effect of over 60% in size. In short, it runs like this: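 IC50 and maximal efficacy derive from four-parameter logistic modelling of titration curves, with reads scaled between DMSO-only wells (0%) and doxorubicin hydrochloride (100% inhibition). Compounds spanned up to 46 uM over 48 h.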
Assay [8] can be described thus: Quantitative highthroughput screen to assess conditional lethalithy of P12 Ichikawa cells grown in Human Plasma-Like Medium with dialyzed fetal bovine serum (HPLM+ds) (AID 1963879). Further: nearly all actives have a fitted effect of over 35% in size. On Viability: series mostly up to about 46 µM. Conditions: Potency: viability. In short, it runs like this:
as §1

Assay [9] in a line: Quantitative highthroughput screen to assess conditional lethalithy of P12 Ichikawa cells grown in RPMI1640 with dialyzed fetal bovine serum (RPMI+ds) (AID 1963880). Further: nearly all actives have a fitted effect of over 35% in size.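 On Viability: 100% = DMSO wells and 0% = empty wells on each plate.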 Conditions: Potency: P12-Ichikawa viability. The method, boiled down: as §1
Assay [10] is described as follows: Quantitative highthroughput screen to assess conditional lethalithy of P12 Ichikawa cells grown in RPMI1640 with untreated serum (RPMI+s) (AID 1963881). Further: nearly all actives have a fitted effect of over 35% in size.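 On Viability: series mostly up to about 46 µM; 100% = DMSO wells and 0% = empty wells without cells.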 Conditions: Potency: viability. In short, it runs like this:
as §1

A short description of assay [11]: Quantitative highthroughput screen to assess conditional lethalithy of SEM cells grown in Human Plasma-Like Medium with dialyzed fetal bovine serum (HPLM+ds) (AID 1963882). Further: nearly all actives have a fitted effect of over 35% in size. On Viability: series mostly up to about 46 µM. The method, boiled down:
as §1
Potency means the concentration at half of the fitted maximal effect.

Consider `Cc1nc(N)sc1-c1ccnc(Nc2ccc(N3CCOCC3)cc2)n1`, for which the Potency in assay [1] is 82 nM (active); in assay [2] it was 0.164 µM (active); in assay [3] it was 4180 nM (active); in assay [4], 2350 nM (active); in assay [5] it was 2090 nM (active). Moreover, in assay [6], the activity (max response) was 4.45%. Also, in assay [7], the Potency result was “inactive”.

On to `Cc1ccc(C(=O)Nc2ccc(CN3CCN(C)CC3)c(C(F)(F)F)c2)cc1C#Cc1cnc2cccnn12`, for which the Potency result in [1] was “inactive”. Moreover, the Potency is 0.0053 µM (active) in assay [2], 935 nM (active) in assay [3], 3160 nM (active) in assay [6] and 4.47 µM (active) in [7].

Take `CCn1c(=O)c2c(nc(C=Cc3ccc(OC)c(OC)c3)n2C)n(CC)c1=O`: the Potency entry in [1], in assay [2], in assay [8], in assay [9], in assay [10] and in assay [11] was “inactive” in each case. Besides, the Potency entry in assay [4], in assay [5] and in assay [7] was “inactive” each time. Moreover, the activity (max response) in assay [6] is 1.29%.

As for `CC[C@H](C)n1cc(C)c2c(C(=O)NCc3c(C)cc(C)[nH]c3=O)cc(-c3ccc(N4CCNCC4)nc3)cc21`, the Potency in [1] is 7420 nM (active); in [2], 10.5 µM (active); in assay [7], 28.2 µM (active). Also, the Potency entry in assay [8], in [9], in [10], in assay [11], in [4] and in assay [5] was “inactive” each time.

For `c1ccc(CNc2nc(NCc3ccccc3)c3ccccc3n2)cc1`, the Potency in assay [1] was 1860 nM (active); in assay [2], 2.09 µM (active); in assay [3], 26400 nM (active); in assay [6], 3980 nM (active); in [7], 7.08 µM (active). Further, the Potency result in assay [8] and in assay [5] was “inactive” in each case.

As to `Cc1cccc(Nc2nc(N[C@@H]3CCCC[C@H]3N)ncc2C(N)=O)c1`, the Potency in assay [1] is 934 nM (active); in [2], 2.63 µM (active); in assay [3], 935 nM (active); in assay [8], 1320 nM (active); in assay [4], 4180 nM (active); in assay [5], 2350 nM (active). For the same compound, the figures for the Potency in assay [6] and in assay [7] were 25100 nM (active) and 28.2 µM (active), respectively.

Take `FC(F)c1nc2ccccc2n1-c1nc(N2CCOCC2)nc(N2CCOCC2)n1`: the Potency in [1] was 186 nM (active); in [2], 820 nM (active) and 525 nM (active); in assay [3], 14.8 nM (active); in assay [7] it was 0.562 µM (active).

As to `CNC(=O)c1c(F)cccc1Nc1nc(Nc2cc3c(cc2OC)CCN3C(=O)CN(C)C)nc2[nH]ccc12`, the Potency in [1] was 2.59 µM (active) and 4.68 µM (active); in assay [2], 2.91 µM (active) and 4.68 µM (active); in [3] it was 16600 nM (active); in assay [11], 590 nM (active); in assay [4], 469 nM (active); in assay [5] it was 296 nM (active). Also, in assay [7], the Potency is 1.12 µM (active).

Turning to `CNCCCC12CCC(c3ccccc31)c1ccccc12`, the Potency was 18.8 µM (active) and 14.6 µM (active) in [1]; 18.4 µM (active) in assay [2]; 18700 nM (active) in assay [3]; 18700 nM (active) in [9]; 18700 nM (active) in assay [10]; 23.1 µM (active) and 25.1 µM (active) in assay [7]. For the same compound, in assay [4], the Potency result is “inactive”.

`C#Cc1cccc(Nc2ncnc3cc(OCCOC)c(OCCO)cc23)c1`: the Potency in [1] is 1480 nM (active); in [2] it was 2.63 µM (active); in assay [3], 9350 nM (active); in [4], 20900 nM (active); in assay [6], 6310 nM (active).

For `CCC[C@H](Nc1nc(-c2ccc(NC(=O)NCC)c(OC)c2)ncc1C)c1cccnc1`, the Potency was 74.2 nM (active) in assay [1]; 0.118 µM (active) in assay [2]; 41.8 nM (active) in assay [8]; 41.8 nM (active) in assay [9]; 41.8 nM (active) in assay [10]; 41.8 nM (active) in assay [11]. Besides, in [6], the Potency was 224 nM (active).

Consider `CN1CCCN(C(=O)c2cccc(-c3ccc(C=C4C(=O)Nc5ccc(Cl)cc54)o3)c2)CC1`, for which the Potency in [1] is 517 nM (active); in assay [2], 0.461 µM (active); in [8] it was 2960 nM (active); in assay [9], 14800 nM (active); in [10], 5900 nM (active); in assay [4], 1320 nM (active). The Potency in assay [5] was 1870 nM (active).

Consider `CN1CCN(CCOc2cc(OC3CCOCC3)c3c(Nc4c(Cl)ccc5c4OCO5)ncnc3c2)CC1`, for which the Potency in assay [1] is 6.51 µM (active) and 5.9 µM (active); in assay [2] it was 9.2 µM (active) and 9.34 µM (active); in [8] it was 8330 nM (active); in assay [9], 18700 nM (active); in [10], 29600 nM (active); in [4], 6620 nM (active). The Potency in assay [5] is 10500 nM (active); in assay [6], 3980 nM (active); in [7], 31.6 µM (active).

On to `NC(=O)Nc1cc(-c2ccc(CN3CCOCC3)cc2)sc1C(N)=O`, for which the Potency in assay [1] was 209 nM (active); in assay [2] it was 0.468 µM (active); in assay [8], 118 nM (active); in assay [9], 118 nM (active); in assay [10], 118 nM (active); in assay [11] it was 132 nM (active). In addition, the Potency in assay [4] is 118 nM (active); in assay [5], 105 nM (active); in [7], 5.01 µM (active). Further, the activity (max response) in [6] was -17.8%.

As to `O[C@@H](CNC[C@H](O)[C@H]1CCc2cc(F)ccc2O1)[C@@H]1CCc2cc(F)ccc2O1`, the Potency in [1] was 10600 nM (active); in assay [2] it was 21.1 µM (active); in assay [3] it was 20900 nM (active); in assay [7], 18.4 µM (active). Also, the Potency result in assay [8] is “inactive”.

With `CCn1cc(-c2ccnc3[nH]c(-c4cccc(CN(C)C)c4)cc23)c(-c2ccc(NC(=O)N(C)C)cc2)n1`, the Potency in assay [1] is 103 nM (active) and 83.3 nM (active); in assay [2], 282 nM (active) and 235 nM (active); in [8] it was 66.2 nM (active); in assay [9], 83.3 nM (active); in assay [10], 83.3 nM (active); in [11], 74.3 nM (active). Further, the figures for the Potency in assay [4], in assay [6] and in assay [7] were 46.9 nM (active), 17800 nM (active) and 12.6 µM (active), respectively.
